Source: the supplement of paper PMC8975748
Where a name gives a salt, the structure may show the parent alone.

Test system: Saccharomyces cerevisiae BY4741 SeMeCo community
Test: z-score of subpopulation abundance vs DMSO median, subpopulation auxotrophic for HLU; higher = larger share of this subpopulation than in DMSO controls
Details: 10 µM; 24 h; SM minimal medium; subpopulation (auxotrophy): HLU
Procedure: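 Fluorescent four-plasmid SeMeCo (self-establishing metabolically cooperating S. cerevisiae BY4741 community; plasmids pH-mRuby2, pL-mWasabi, pU-eCFP, pM-TagRFP657) was grown 24 h in minimal SM medium with each Selleck FDA-approved drug at 10 µM in 384-well plates. Cells were fixed and imaged by high-content confocal microscopy. For each auxotrophic subpopulation (and the prototroph), a z-score gives the deviation from the DMSO vehicle-control population median.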

| SMILES | z-score of subpopulation abundance |
| --- | --- |
| C=CCN1C[C@H](C(=O)N(CCCN(C)C)C(=O)NCC)C[C@@H]2c3cccc4[nH]cc(c34)C[C@H]21 [Cabergoline] | -0.08 |
| CN1[C@@H]2C[C@@H](OC(=O)[C@H](CO)c3ccccc3)C[C@H]1[C@@H]1O[C@@H]12 [Scopolamine HBr trihydrate] | -0.91 |
| C=C(C)[C@H]1Cc2c(ccc3c2O[C@@H]2COc4cc(OC)c(OC)cc4[C@@H]2C3=O)O1 [Rotenone (Barbasco)] | 1.77 |
| Cc1cc(C(C#N)c2ccc(Cl)cc2)c(Cl)cc1NC(=O)c1cc(I)cc(I)c1O (centres undefined) [Closantel] | 0.79 |
| CN(C)[C@@H]1C(=O)C(C(N)=O)=C(O)[C@@]2(O)C(=O)C3=C(O)c4c(O)cccc4[C@@](C)(O)[C@H]3[C@H](O)[C@@H]12 [Oxytetracycline Dihydrate] | 0.15 |
| CC(C)N(CCC(C(N)=O)(c1ccccc1)c1ccccn1)C(C)C (centres undefined) [Disopyramide] | 1.07 |
| NCC(O)c1ccc(O)cc1 (racemic) [(+,-)-Octopamine HCl] | -0.28 |
| CC(C)=CCOc1c2occc2cc2ccc(=O)oc12 [Imperatorin] | 0.14 |
| COc1ccc(C(CN(C)C)C2(O)CCCCC2)cc1 (centres undefined) [Venlafaxine] | -0.41 |
| CC[C@H]1CN2CC[C@]3(C(=O)Nc4ccccc43)[C@@H]2C[C@@H]1/C(=C\OC)C(=O)OC [Rhynchophylline] | 0.21 |
| CN(C)C(=O)Oc1cccc([N+](C)(C)C)c1 [Neostigmine Bromide] | 0.32 |
| COc1cc2c(cc1OC)C1CC(=O)C(CC(C)C)CN1CC2 (centres undefined) [Tetrabenazine (Xenazine)] | -0.31 |
| Nc1ccncc1 [4-Aminopyridine] | 0.05 |
| CN[C@@H]1[C@@H](O)[C@@H](O[C@@H]2[C@@H](O)[C@H](O[C@H]3O[C@H](CN)CC[C@H]3N)[C@@H](N)C[C@H]2N)OC[C@]1(C)O.CN[C@@H]1[C@@H](O)[C@@H](O[C@@H]2[C@@H](O)[C@H](O[C@H]3O[C@H]([C@@H](C)N)CC[C@H]3N)[C@@H](N)C[C@H]2N)OC[C@]1(C)O.CN[C@@H]1[C@@H](O)[C@@H](O[C@@H]2[C@@H](O)[C@H](O[C@H]3O[C@H]([C@@H](C)NC)CC[C@H]3N)[C@@H](N)C[C@H]2N)OC[C@]1(C)O [Gentamicin Sulfate] | -0.42 |
| CN(C)C(=O)Oc1ccc[n+](C)c1 [Pyridostigmine Bromide] | -0.68 |
| CCC1=C[C@H]2CN3CCc4c([nH]c5ccccc45)[C@](C(=O)OC)(C2)[C@H]13 [Catharanthine] | -0.62 |
| CN1c2ccccc2C(NCCCCCCC(=O)O)c2ccc(Cl)cc2S1(=O)=O (centres undefined) [Tianeptine sodium] | -0.23 |

| SMILES | z-score of subpopulation abundance |
| --- | --- |
| CC1(C)SC2C(N)C(=O)N2C1C(=O)O (centres undefined) [6-Aminopenicillanic acid] | -0.15 |
| C[N+]12CCC(CC1)C(OC(=O)C(O)(c1ccccc1)c1ccccc1)C2 (centres undefined) [Clidinium Bromide] | -0.31 |
| Oc1cccc2cccnc12 [8-Hydroxyquinoline] | -0.85 |
| CN(C)[C@@H]1C(=O)C(C(N)=O)=C(O)[C@@]2(O)C(=O)C3=C(O)c4c(O)cccc4[C@@](C)(O)[C@H]3C[C@@H]12 [Tetracycline HCl] | 0.02 |
| CC[C@H]1[C@@H]2C[C@H]3[C@@H]4N(C)c5ccccc5[C@]45C[C@@H]([C@@H]2[C@H]5O)N3[C@@H]1O [Ajmaline] | -0.63 |
| COc1ccc2c(c1)[C@]13CCCC[C@@H]1[C@H](C2)N(C)CC3 [Dextromethorphan hydrobromide hydrate] | -0.08 |
| C=C[C@H]1CN2CC[C@H]1C[C@H]2[C@H](O)c1ccnc2ccccc12 [Cinchonidine] | -0.48 |
| COC(=O)C1=CCCN(C)C1 [Arecoline HBr] | 0.06 |
| CCOC(=O)Nc1ccc(NCc2ccc(F)cc2)cc1N [Retigabine] | 0.77 |
| N#Cc1nn(-c2c(Cl)cc(C(F)(F)F)cc2Cl)c(N)c1[S+]([O-])C(F)(F)F (centres undefined) [Fipronil] | -1 |
| C[N+](C)(C)CCCCCCCCCC[N+](C)(C)C [Decamethonium Bromide] | 0 |
| C[N+]1(C)[C@@H]2C[C@@H](OC(=O)[C@H](CO)c3ccccc3)C[C@H]1[C@@H]1O[C@@H]12 [Methscopolamine] | 0.5 |
| NC(=O)CN1CCCC1=O [Piracetam] | 1.5 |
| O=C(O[C@H]1C[C@H]2CC[C@@H](C1)[N+]21CCCC1)C(O)(c1ccccc1)c1ccccc1 [Trospium chloride] | -0.58 |
| C[C@@H]1CC[C@H]2[C@@H](C)C(=O)O[C@@H]3O[C@@]4(C)CC[C@@H]1[C@]32OO4 [Artemisinin] | -0.05 |
| CN1[C@@H]2CC[C@H]1C[C@@H](OC(=O)[C@H](CO)c1ccccc1)C2 [Hyoscyamine] | 0.2 |
| CC(=O)OCC1=C(C(=O)O)N2C(=O)C(N)C2SC1 (centres undefined) [7-Aminocephalosporanic acid] | -0.25 |
